Laboratory results: PubChem BioAssay (NCATS)
Where “and” joins values, the source holds several entries; their conditions need not be identical. Equal entries are not always repeated. Results filed as inconclusive are left out. Entries that show only a call come without a potency. Values without a mark were called inactive. Calls of active or inactive are those of the source. Calls come from the whole dose curve; as a rule, active = well fitted curve in the direction sought with a large enough effect; inconclusive = small, poorly fitted or top-dose-only effect, or another doubt; inactive = no such curve, though single readings can be large; an effect the other way counts as inactive or inconclusive.

Experiments:
[1] = biological target: Cellular tumor antigen p53 (Homo sapiens) (UniProt P04637); assay: Primary qHTS for small molecule compounds that upregulate eGFP-tagged delta133p53alpha (in N-terminal) cells. (AID 2060322); details: NCI-H358 eGFP-delta133p53alpha fluorescence, 24 h; activation: stronger effect = higher value; note: nearly all actives have a fitted effect of over 75% in size; note: potency is the fitted concentration of half-maximal effect; for activation: series mostly up to about 56 µM
Chain of Cellular tumor antigen p53 (Homo sapiens) (P04637 whole entry, looked up): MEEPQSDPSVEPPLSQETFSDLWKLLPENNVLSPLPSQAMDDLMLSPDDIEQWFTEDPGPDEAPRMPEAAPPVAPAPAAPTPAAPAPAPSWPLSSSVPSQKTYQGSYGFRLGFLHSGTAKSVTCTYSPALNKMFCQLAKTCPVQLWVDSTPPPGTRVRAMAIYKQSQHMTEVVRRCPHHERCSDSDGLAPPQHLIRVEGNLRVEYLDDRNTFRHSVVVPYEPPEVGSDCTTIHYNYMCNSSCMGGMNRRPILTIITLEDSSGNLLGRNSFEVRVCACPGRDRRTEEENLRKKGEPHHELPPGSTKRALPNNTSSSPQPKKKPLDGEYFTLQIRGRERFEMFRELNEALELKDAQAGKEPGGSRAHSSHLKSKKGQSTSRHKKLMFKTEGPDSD
Summary of the method: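 NCI-H358 cells pre-induced 24 h with 10 ng/ml doxycycline to express N-terminal eGFP-delta133p53alpha, then dosed 24 h at 37C without doxycycline; fixed, Hoechst-stained, GFP intensity by laser scanning cytometry, normalized to DMSO (0%) and 57.5 uM 5-azacytidine (100%).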

[2] = biological target: Aldehyde dehydrogenase, mitochondrial (Homo sapiens) (UniProt P05091); assay: qHTS for Inhibitors of the Aldehyde Dehydrogenase Family (ALDH2) Primary screen (AID 2061308); note: nearly all actives have a fitted effect of over 55% in size
[3] = biological target: Retinaldehyde dehydrogenase 3 (Homo sapiens) (UniProt P47895); assay: qHTS for Inhibitors of the Aldehyde Dehydrogenase Family (ALDH1A3) Primary screen (AID 2061315)

SMILES | activation [1] | Potency [2] | Potency [3] | activity change, negative = inhibition [2] | activity change, negative = inhibition [3] | Potency [1]
C[C@@H]1CCC2C(C)(C)[C@H](O)CC[C@]2(C)[C@@]12Cc1c(O)cc3c(c1O2)CNC3=O (stereo partly specified) | -20.6% | inactive | inactive |  |  | 
COc1cc(C2Oc3c(O)cc(CCCO)cc3C2CO)ccc1O[C@H]1O[C@H](C)[C@@H](O)[C@H](O)[C@@H]1O (stereo partly specified) | -19.1% | inactive | inactive |  |  | 
COc1cc(C)c(C(=O)O[C@H]2[C@@H](O)[C@H](n3ccc(=O)[nH]c3=O)O[C@@H]2CO)c(OC)c1 | -3.05% | inactive | inactive |  |  | 
COC1/C=C/C(C)(O)C(SCC(N)C(=O)O)CC(=O)OC(C)C(C)CC/C=C/1C (stereo unspecified) | 0.763% | inactive | inactive |  |  | 
Cc1ccc(-c2ncccn2)c(C(=O)N2C[C@H](COc3ccc(F)cn3)CC[C@H]2C)c1 | -14.3% | inactive | inactive |  |  | 
O=c1[nH]ccc2cc(OC3CCNCC3)ccc12 | -7.14% | inactive | inactive |  |  | 
COc1c(C)c(OCC(O)C(C)(C)O)cc2c1COC2=O (stereo unspecified) | 5.34% | inactive | inactive |  |  | 
O=C1NC(Cc2ccc(O)cc2)C(=O)N2CCCC12 (stereo unspecified) | -19.8% | inactive | inactive |  |  | 
Cc1cn2c(N)c(Cl)cc(C(=O)NCC3CCN(CC(C)C)CC3)c2n1 | -0.893% | inactive | inactive |  |  | 
CC1(C)C(=O)N2c3ccccc3C(O)(CC(C(=O)O)n3cnc4ccccc4c3=O)C2N1O (stereo unspecified) | 16% | inactive | inactive |  |  | 
C[C@@H]1O[C@@H](O[C@H]2[C@H](OC(=O)[C@]34CCC(C)(C)C[C@H]3C3=CCC5[C@@]6(C)CC[C@H](O[C@@H]7O[C@H](CO[C@@H]8OC[C@H](O)[C@H](O)[C@H]8O)[C@@H](O)[C@H](O)[C@H]7O)C(C)(C)C6CC[C@@]5(C)[C@]3(C)C[C@H]4O)OC[C@@H](O)[C@@H]2O)[C@H](O)[C@H](O)[C@H]1O[C@@H]1OC[C@H](O)[C@H](O[C@@H]2OC[C@@H](O)[C@H](O)[C@H]2O)[C@H]1O (stereo partly specified) | 3.82% |  |  | 2.19% [at 11.2 µM] | 8.01% [at 11.2 µM] | 
CCc1nn(CCO)c(CC)c1Oc1cc(C#N)cc(C#N)c1 | 11.9% | inactive | inactive |  |  | 
COC(=O)N1CCC(n2ncc3c(N4CCOCC4)nc(-c4ccc(NC(=O)Nc5ccc(CO)cc5)cc4)nc32)CC1 |  | inactive | inactive |  |  | 21.3 µM (active)
CC1CCCCN1S(=O)(=O)c1ccc(N2CCCC2=O)cc1 (stereo unspecified) | 2.86% | inactive | inactive |  |  | 
CC(=O)OC1CC(C(C)(C)O)OC2CCC3(C)OC4=C(C(=O)C=C5C(C)C(OC(C)=O)C6(C)C(C)OC546)C(O)C3C12C (stereo unspecified) | 2.68% | inactive | inactive |  |  | 
C/C(=C\CCC(C)CCO)C(=O)OC1(C)CCC2C(C(=O)O)=COC(OC3OC(CO)C(O)C(O)C3O)C21 (stereo unspecified) | 4.58% | inactive | inactive |  |  | 
C=C(C(=O)O)C1CCC(C)C2CCC(=O)OC2(C)C1 (stereo unspecified) | 18.8% | inactive | inactive |  |  | 
Nc1nc(Nc2ccc3c(c2)CCC(N2CCCC2)CC3)nn1-c1cc2c(nn1)-c1ccccc1CCC2 (stereo unspecified) |  | inactive | inactive |  |  | 26.9 µM (active)
CC(C)=CCC[C@@](C)(O)[C@H]1CC[C@]2(C)[C@@H]1[C@H](O)CC1[C@@]3(C)CC[C@H](O[C@@H]4O[C@H](CO)[C@@H](O)[C@H](O)[C@H]4O[C@@H]4O[C@H](CO)[C@@H](O)[C@H](O)[C@H]4O)C(C)(C)[C@@H]3CC[C@]12C (stereo partly specified) | -17.6% | inactive | inactive |  |  | 
COC(=O)C1=C2Nc3ccccc3C23CCN2CCCC(C(C)O)(C1)C23 (stereo unspecified) | 18.8% | inactive | inactive |  |  | 
CC(C)(C)NC(=O)[C@@H]1CN(Cc2cccnc2)CCN1C[C@@H](O)C[C@@H](Cc1ccccc1)C(=O)N[C@H]1c2ccccc2C[C@H]1O | -2.82% and 2.86% | inactive | inactive |  |  | 
C[C@@H]1O[C@@H](O[C@H]2[C@H](OC(=O)[C@]34CCC(C)(C)C[C@H]3C3=CCC5[C@@]6(C)C[C@@H](O)[C@@H](O[C@@H]7O[C@H](CO)[C@@H](O)[C@H](O)[C@H]7O)[C@@](C)(CO)C6[C@H](O)C[C@@]5(C)[C@]3(C)CC4)OC[C@H](O)[C@@H]2O)[C@H](O)[C@H](O[C@@H]2OC[C@](O)(CO)[C@H]2O)[C@H]1O[C@@H]1OC[C@@H](O)[C@H](O[C@H]2O[C@H](C)[C@@H](O)[C@H](O)[C@@H]2O)[C@H]1O (stereo partly specified) | 6.25% |  |  | 9.79% [at 11.2 µM] | 2.17% [at 11.2 µM] | 
CCN(CC)C(=O)c1ccc(Nc2nc(OCC3CCCCC3)c3[nH]cnc3n2)cc1 | 8.04% | inactive | inactive |  |  | 
O=C1c2c(O[C@@H]3O[C@H](CO)[C@@H](O)[C@H](O)[C@H]3O)cc(O)cc2OC1(O)Cc1ccc(O)cc1 (stereo partly specified) |  | inactive | inactive |  |  | 10.4 µM (active)
O=C(c1ccccn1)N(Cc1cccs1)C1(C(=O)NC2CCCCC2)CCCCC1 | -1.67% | inactive | inactive |  |  | 
O=c1c2ccccc2nc2n1CCC2O (stereo unspecified) | -3.82% | inactive | inactive |  |  | 

SMILES | activation [1] | Potency [2] | Potency [3] | activity change, negative = inhibition [2] | activity change, negative = inhibition [3] | Potency [1]
Cc1cc2c(cc1N1C(=O)c3cccc4c(CCCO)ccc(c34)C1=O)n(C)c(=O)n2C | 5% | inactive | inactive |  |  | 
CC(C)(O)c1ccc2c(c1)C(O)C[C@H]1[C@](C)(C(=O)O)CCC[C@]21C (stereo partly specified) | 3.57% | inactive | inactive |  |  | 
CC(=O)OC1C(O)C(C)(O)C(/C=C/C(=O)O)C2(C)CCCC(C)(C)C12 (stereo unspecified) | -17.6% | inactive | inactive |  |  | 
C=C1[C@H](OC(C)=O)[C@H]2[C@@H](OC(C)=O)[C@](C)(OC(C)=O)C[C@]2(OC(C)=O)C(=O)[C@H](C)/C=C/C(C)(C)C(=O)[C@H](OC(=O)C(C)CC)[C@H]1OC(C)=O (stereo partly specified) | -14.5% | inactive | inactive |  |  | 
CCCCS(=O)(=O)Nc1ncnc(OCCOc2ncc(Br)cn2)c1-c1ccc(Br)cc1 | -20.3% | inactive | inactive |  |  | 
C=C(C(=O)O)[C@@H]1CC=C(CCC(C)=O)[C@@H](C)CC1 | 8.93% | inactive | inactive |  |  | 
C=CC(C)(CC/C=C(\C)C(=O)OC)OC1OC(COC(=O)CC(C)(O)CC(=O)O)C(O)C(O)C1O (stereo unspecified) | -3.05% | inactive | inactive |  |  | 
COC(=O)CC(O)C1OC(c2ccccc2)C(O)C1O (stereo unspecified) | -2.29% | inactive | inactive |  |  | 
CC(C)c1nc(N(C)S(C)(=O)=O)nc(-c2ccc(F)cc2)c1/C=C/[C@@H](O)C[C@@H](O)CC(=O)O | -19% | inactive | inactive |  |  | 
CC1CCC2(CO)C(C(=O)O)=CCCC2C1(C)CCc1ccoc1 (stereo unspecified) | 14.3% | inactive | inactive |  |  | 
COc1ccc(S(=O)(=O)n2cnc3cc(C)c(C)cc32)cc1 | -3.67% | inactive | inactive |  |  | 
COc1cc(CCO)ccc1O[C@@H]1O[C@H](CO)[C@@H](O)[C@H](O)[C@H]1O | 5.36% | inactive | inactive |  |  | 
O=S(=O)(NC1CCNCC1)c1cc(S(=O)(=O)c2ccccc2)ccc1C(F)(F)F | 5.25% | inactive | inactive |  |  | 
Cc1cc(O)cc(O[C@@H]2O[C@H](CO)[C@@H](O)[C@H](O)[C@H]2O)c1 | -6.11% | inactive | inactive |  |  | 
C=C[C@]1(C)C[C@H](O)[C@@H]2[C@H](OC(=O)[C@@H]2C)C1/C(C)=C/O[C@@H]1O[C@H](CO)[C@@H](O)[C@H](O)[C@H]1O (stereo partly specified) | -27.7% | inactive | inactive |  |  | 
CCOC(=O)C1=Cc2ccc(C(F)(F)C(F)(F)F)cc2N=C(N)C1 | -1.79% | inactive | inactive |  |  | 
CC1(C)CC[C@]2(C(=O)O)CC[C@]3(C)C(=CCC4[C@@]5(C)C[C@H](O)[C@H](O[C@@H]6O[C@H](CO)[C@@H](O)[C@H](O)[C@H]6O)[C@@](C)(CO)C5[C@H](O)C[C@]43C)[C@@H]2C1 (stereo partly specified) | -13% | inactive | inactive |  |  | 
CC1(C)CCCC2(C)C1CC(=O)C13CC(CCC12)C(O)(CO)C3 (stereo unspecified) | -7.63% | inactive | inactive |  |  | 
CC(=O)OC1C(O)C(C)=C(CCC(C)CC(=O)O)C2(C)CCCC(C)(C)C12 (stereo unspecified) | 3.82% | inactive | inactive |  |  | 
CCC(=O)OCC(=O)[C@@]1(OC(=O)CC)[C@@H](C)C[C@H]2[C@@H]3CCC4=CC(=O)C=C[C@]4(C)[C@@]3(F)[C@@H](O)C[C@@]21C | -5% | inactive | inactive |  |  | 
CC(C)c1cc2c(c(O)c1O[C@@H]1O[C@H](CO)[C@@H](O)[C@H](O)[C@H]1O)CC1(O)CCC(O)C(C)(C)C1CC2 (stereo partly specified) | -22.1% | inactive | inactive |  |  | 
O=C(O[C@@H]1O[C@H](CO)[C@@H](O)[C@H](O)[C@H]1O)c1c(O)cc(O)cc1/C=C/c1ccccc1 | -23.7% | inactive | inactive |  |  | 
C[C@]12CCC(=O)C=C1[C@@H](O)C[C@@H]1[C@@H]2[C@@H](O)C[C@@]2(C)[C@H]1CC[C@]2(O)C(=O)CO | 16.3% | inactive | inactive |  |  | 
CCCCc1ccc(NS(=O)(=O)c2ccc(F)cc2)cc1 | -9.55% | inactive | inactive |  |  | 
CCS(=O)(=O)N1CC(CC#N)(n2cc(-c3ncnc4[nH]ccc34)cn2)C1 | 4.89% | inactive | inactive |  |  | 
CN(CC1(C)CCCO1)S(=O)(=O)c1ccc(Cl)c(S(N)(=O)=O)c1 (stereo unspecified) | -1.69% | inactive | inactive |  |  | 
